This passage reports PBM binding z-score results from the supplement of paper PMC6555819.

In the test the test system is VDR:RXRa (NR concentration 270 nM, RXRa partner concentration 90 nM). Description: PBM binding z-score (relative to random genomic background probes); higher = stronger binding; sequences stand for … in GC…GCGATTGACAGCGTAGAATGAAGG
As for the experimental part:
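Protein-binding microarray (Agilent 4x180K custom design, double-stranded 60-nt probes: 5' GC cap, 34-nt variable region, 24-nt constant primer region; full probe sequence given). Purified or IVT nuclear receptor:RXRα heterodimers (3:1 NR:RXRα, mostly 270:90 nM) or homodimers were incubated for 1 h in PBS with 2% milk and no ligand, then detected with Alexa488 antibodies. Fluorescence from o1-orientation probes (~5 replicates averaged) was converted to z-scores against 500 random hg19 background probes. Variable regions are seed direct-repeat (DR0–DR5) sites, all their single-nucleotide variants and half-site ablations.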
Consider ATATGAAGGTTAGCTGGGGTCATTCAGACTAGGC, for which the PBM binding z-score worked out at 6.61.
CAGCCTTGGTCAGGGCCAGTATAGGAGGAACGTT: the PBM binding z-score is -0.707.
To CGAACTAGGTCATCCAGGACAGTGATTACATTGA belongs 4.57; to GCATATAGGGAATACAAGGTGAAAGTCCGATTGT, 0.0593; to CGAACTAGGTCAGAACACGACAGTGAAGGATGAT, 0.217.
Next, TCAGACAGGTGAAGGTAACTCAGGTACGCAGTCG: 0.943.
To TCTAGCAGGCCAGAGTGTCACTCAAGAGGTACGG belongs -0.00537; to ATCGAAAGGTCGAGGTGACTATAGAGAAAGGGAA, 2.55; to TCATATAGGTTAATGCTAGGTGAAAGTCCGATCT, 1.43.
Take TCTTGTAGATCAATCAGGTTAAGAAAGCCTGAGT: the PBM binding z-score stood at 1.
Next, TCTTGTAGATCAAGCAGGTTAAGTAAGCCTGAGT: 0.507; ATCGAAAGGTCGAAGGTGAGTATACCCACCCGAA: 2.91.
Next, TCATACAGGTAAAGGTGAAAGTCGAACGATATGA: 1.13; ATATGTAGGTTACATCCGGGCCATTCAGGCTATG: 0.659; TCTATTAGTTGAAGGGCAAGCGACGAGTCCGTTT: 0.979.
On to CCTAGCAGGCCAATCTGGCTCACTCAAGGCTTGA, for which the PBM binding z-score was -0.563.
Next, CCTCGGAGGACAGAAGGTTAGAGCTGTCCGCTTT: -0.275; GCGACTGGGGCAAAGCAGGTTACAATAAGGTTGG: 0.294; ACAGAGAGGTGAGTGAAGGTAACTCAGCTGGACG: 0.13.
On to GCAGACAGGAGAAACGCAGGTAACTCAGGGTGGC, for which the PBM binding z-score is -0.548.
TAGCCTAGGTCATGCGTGCCAGTATAGTGTCGGC registered a PBM binding z-score of 2.31.
In turn, GTACCAAGGTGAATAGCTCGTTGATGAGTAGGCG returned a PBM binding z-score of -0.223.
Next, CCTATTAGTTGACCATGAGGGCAACCGAAGCTCG: 1.02.
The sequence CTCGAAAGGTCGGTTGAGTTGAGTATACGGATAA registered a PBM binding z-score of 3.45.
With TCGAGTAGGCTAGTCGGGGCATTCAGCCAACATA, the PBM binding z-score is -0.402.
Next, CGAACTAGATCATCCAGGACAGTGAATACATTGA: 0.286; CCTTACGGGTGACGAGGTTATAGCACGACGAGCG: 0.935.
Turning to CCTACTGGGCCAGTCAGAGGTCATTGATCATATG, the PBM binding z-score was 3.67.
For the sequence AATACAGGGGCACTAGGCCAGAGTAGGTACGAAT, the PBM binding z-score is 0.171.
The sequence TCATATAGGTAAAGGAGAAAGTCGAACGATATGA displayed a PBM binding z-score of 0.392.
CAAACTATGTCAAAGGTCAAAGTCGAGCCAACCA: the PBM binding z-score was 5.41.
To TGAATGAGGTTAAAGATGAGGGAACGTGGCGTCG belongs 1.48; to CCTGATAGGTCAATGGTCAGCTAAAGCAGCTCGC, 1.99; to CCTAGCAGGCCAATCTGGGTCACTCCAGGCTTGA, 0.284.
ATCGAAAGGTCGAAGGTGAGTAGACCCACCCGAA had a PBM binding z-score of 2.43.
In the case of GCGACTCGGGCATCAGCAGGTTACCATAACTTAA, the PBM binding z-score was -0.42.
Next, CCAGACAGATGAAAGGTAACTCAGTCTGGTACGC: 0.208.
To ATCTATAGGTAACCAAGTTCAGTGAATGCCGAAC belongs 5.03; to TCATATTGGTAATACAGGTGAAAGTCGGCATCTA, 1.12.
On to TCTCGGAGGATACGAAAGGTCAGAGCTCGACATC, for which the PBM binding z-score came out at 2.6.
